# According to PubChem BioAssay (EPA / NIEHS):
# Where “and” joins values, the source holds several entries; their conditions need not be identical. Identical values can stand only once. Calls of active or inactive are those of the source. The calls were made as follows: active = hit-call score of the fitted dose curve at least 0.9, where 1 is the maximum; inactive = score below 0.9.
# Experiment: BSK_IMphg_SRB: Viability Assessment in the BioMAP Diversity Plus: IMphg Assay (AID 2284292);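 also: measured one day after compound addition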
# Conditions: primary human endothelial cells with macrophages
# Protocol: BSK_IMphg is a cell-based, multiplexed-readout assay that uses venular endothelial cells and macrophages, a human vascular primary cell, with measurements taken at 24 hours after chemical dosing in a microplate: 96-well plate.BSK_IMphg_SRB is an assay component measured in the BSK_IMphg assay. It measures […] related to cell death using Sulforhodamine staining technology.Data from the assay component BSK_IMphg_SRB was analyzed at the endpoint, BSK_IMphg_SRB, in the positive analysis fitting direction relative to DMSO as the negative control and baseline of activity. Using a type of viability reporter, gain or loss-of-signal activity can be used to understand protein changes. To generalize the intended target to other relatable targets, this assay endpoint is annotated to the 'cell morphology' intended target family, where the subfamily is 'cell conformation'.
# The levels of cell surface (or secreted, indicated by the prefix "s") biomarker endpoints were measured by ELISA. Overt cytotoxicity to cells in confluent adherent cultures (all systems other than the BT system) was assessed by measuring total protein levels using sulforhodamine B (SRB) staining in parallel cultures at the time of biomarker measurements, indicated as SRB endpoints. For proliferation assays for adherent cell types, individual cell types are cultured at sub-confluence and relative cell numbers quantified by SRB staining at time points optimized for each system (48 h: 3C and CASM3C systems; 72 h: BT and HDF3CGF systems; 96 h: SAg system). SRB was performed by staining cells with 0.1% SRB after fixation with 10% TCA and reading wells at 560 nm.Viability and proliferation of PBMC (T cells) was quantified by Alamar Blue reduction for the SAg and BT systems. For PBMC viability (referred to as PBMC Cytotoxicity within the assay endpoint names), cells were plated (75,000/well in a 96-well plate) and then chemical samples added for 1 h before addition of activators, SEB and TSST-1 (20 ng/mL final concentration each). Cells were incubated for 90 h. Then, Alamar Blue (20 uL/well) (Invitrogen, Cat DAL1100) was added for 6 h, and the plates were read with a fluorescence microplate reader at 546/580 nm (excitation/emission). For PBMC proliferation, cells were plated and activated as above but incubated for only 16 h prior to addition of Alamar Blue. Plates were read after 6 h.
Compound,outcome,AC50
COC(=O)C(F)(F)C(F)(F)OC(F)(C(F)(F)F)C(F)(F)OC(F)=C(F)F (centres undefined),inactive,–
O=C(O)C=CC(F)(C(F)(F)F)C(F)(F)F,inactive,–
O=C(O)C(F)(OC(F)(F)C(F)(F)C(F)(F)F)C(F)(F)F (centres undefined),inactive,–
O=C(O)C(F)(F)OC(F)(F)C(F)(F)OC(F)(F)C(=O)O,inactive,–
OCC(F)(F)OC(F)(F)C(F)(F)OC(F)(F)C(F)(F)OC(F)(F)CO,inactive,–
O=C(O)C(F)(F)OC(F)(F)C(F)(F)OC(F)(F)F,inactive,–
FC(F)(F)C(F)(C(F)(F)F)C(F)(F)C(F)(F)CC1CO1 (centres undefined),inactive,–
OCC(F)(F)OC(F)(F)C(F)(F)OC(F)(F)CO,inactive,–
NC(=O)C(F)(F)C(F)(F)F,inactive,–
O=C(O)C(F)(F)C(F)(F)C(=O)O,inactive,–
CC(O)C(F)(F)C(F)(F)F (centres undefined),inactive,–
C=CC(=O)OCC(F)(F)C(F)F,inactive,–
O=S(=O)(F)C(F)(F)C(F)(F)C(F)(F)C(F)(F)C(F)(F)C(F)(F)C(F)(F)C(F)(F)F,inactive,–
OCC(F)(F)OC(F)(F)C(F)(F)OC(F)(F)C(F)(F)OC(F)(F)F,–,47.8 µM (active) and 53.7 µM (active)
